Screening data (PubChem)
DAX1 inh-1: inhibits human nuclear receptor DAX1; P51843; HEK293 Gal4-DAX1 luciferase reporter, luminescence; inhibition, % at 6.75 µM; hit rate 0.99% among 340,000; AID 504766;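 active = inhibition above the mean over all tested compounds plus 3 SD, cut at about 4.2% in these data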;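 also: inhibition shows as a rise in luminescence from relieved DAX1 repression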
Target sequence (P51843 207-470 limits assumed): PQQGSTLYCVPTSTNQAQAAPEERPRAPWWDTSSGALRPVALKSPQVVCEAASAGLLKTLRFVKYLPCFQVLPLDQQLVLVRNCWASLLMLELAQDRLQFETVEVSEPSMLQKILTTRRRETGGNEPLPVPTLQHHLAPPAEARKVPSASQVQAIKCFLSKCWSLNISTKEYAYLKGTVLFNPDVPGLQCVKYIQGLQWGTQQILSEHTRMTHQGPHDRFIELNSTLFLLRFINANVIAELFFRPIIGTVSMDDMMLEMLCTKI
hcDAF-12 act: activates DAF-12 receptor from parasite H. contortus. activation, % at 6.8 µM. AID 652067. HEK293 hcDAF-12 lit1-tk-luc reporter, luminescence; 0% DMSO, 100% Δ7-dafachronic acid. hit rate 1.4% among 370,000;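 active = activation above the mean of all tested compounds plus 3 SD, cut at about 5.5% in these data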
SMARCA2 act: increases SMARCA2 function in MMTV reporter cells; hit rate 1% among 370,000; activation, % at 9.1 µM; AID 652017; MG213 cells, MMTV-luciferase reporter, dexamethasone, overnight; in the data active = activation above about 7.8%
DAX1 inh-2: DAX1 (NR0B1) inhibition, primary screen; hit rate 1.1% among 370,000; inhibition, % at 6.8 µM; HEK293T StAR-luciferase reporter, SF-1/DAX-1 repression relief;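 active = inhibition above the mean over all tested compounds plus 3 SD, cut at about 3.6% in these data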;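 also: higher inhibition means more luminescence from relief of DAX-1 repression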
ssDAF12 agonist: activates DAF-12 receptor from parasite S. stercoralis | HEK293 ssDAF-12/GRIP1 lit1-tk-luc reporter, luminescence; % of 3 µM dafachronic acid response | activation, % at 6.8 µM | hit rate 1% among 370,000;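 active = activation above the mean over all tested compounds plus 3 SD, cut at about 0.9% in these data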
hgDAF-12 ag: agonists of H. glycines DAF-12 nuclear receptor; HEK293 GAL4-hgDAF12 UAS-luciferase reporter, agonist luminescence; normalized to butyrate control; activation, % at 6.8 µM; hit rate 1.8% among 370,000; AID 687014;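 active = activation above a cutoff set at the mean of all screened compounds plus 3 SD, cut at about 10% in these data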
Of the large screens only hits and unclear results are named; the others gave an inactive call. A selection: hits, their analogues and other compounds. The true share with any hit is near 4.8%.

CC1CCCC(NC(=O)CNC(=S)N(Cc2ccccc2)Cc2cccs2)C1C (centres undefined)	none
CS(=O)(=NS(=O)(=O)c1ccc(Cl)cc1)c1ccccc1 (centres undefined)	DAX1 inh-1 4.3
COC(=O)c1ccccc1NC(=O)NCc1ccncc1	ssDAF12 agonist 6.6
Cc1cc(NC(=O)CSc2n[nH]c(-c3ccccc3Br)n2)no1	none
Cc1ccc(C)c(OCC(=O)Nc2nonc2NC(=O)COc2cc(C)ccc2C)c1	DAX1 inh-1 5.3
Cc1ccc([N+](=O)[O-])cc1NC(=O)C1CCCC1	ssDAF12 agonist 5.5
COc1ccc(C2OC(=O)C(C)(C)C(=O)C2(C)C)cc1OC (centres undefined)	none
Cc1cccc(-c2noc(-c3ccno3)n2)c1	DAX1 inh-1 4.9
CN1CCN(S(=O)(=O)c2cccc(S(=O)(=O)c3ccc(Cl)cc3)c2)CC1	none
Cc1ccc(OCCn2c(=O)n(C)c3ccccc32)cc1	hgDAF-12 ag 13
O=C(C1CCC1)N1CCc2cc(S(=O)(=O)NCCCN3CCCCC3)ccc21	none
Cc1c(CCOC(=O)C23CC4CC(CC(C4)C2)C3)sc[n+]1Cc1ccccc1	none
CCN(CC)c1ccc(NC(=O)Nc2ccccc2)cc1	hgDAF-12 ag 12
O=C(NNc1ncnc2ccccc12)c1cccc(Cl)c1	DAX1 inh-1 5.8, hgDAF-12 ag 11
Cc1ccc(-c2ccc(/C=N/O)o2)cc1[N+](=O)[O-]	hgDAF-12 ag 13
CC(=O)c1c(N(C)C)ccnc1C(F)(F)F	none
Cc1ccc(OCC(=O)N2CCN(c3ccc([N+](=O)[O-])c(N4CCOCC4)c3)CC2)cc1	none
Cc1ccc(C(=O)N/C(=C/c2ccccc2F)C(=O)NCCCn2ccnc2)cc1	none
COc1cccc(-c2nc(N3CCCCC3C)c3ccccc3n2)c1O (centres undefined)	none
Cc1occc1-c1nnc(SCC(=O)Nc2ccccn2)o1	DAX1 inh-2 3.7
O=C(Nc1ccc2oc(-c3ccncc3)nc2c1)c1ccco1	none
COc1ccccc1NC(=O)Nc1nc(CC(=O)NCc2cccnc2)cs1	DAX1 inh-1 4.8
O=C(CCc1nnc(CCCc2ccccc2)o1)N1CCCCCC1	DAX1 inh-1 5.0
CC1(C)CC(=Cc2ccccc2[N+](=O)[O-])C(=O)c2ccccc21	SMARCA2 act 7.9
COc1ccc(NC(=O)CC2C(=O)N(c3ccccc3)C(=O)N2Cc2ccco2)cc1 (centres undefined)	none
Oc1ccc(N=Nc2ccccc2)o1	ssDAF12 agonist 4.4
CCOc1ccc(/C=N/n2c(-c3ccccc3)n[nH]c2=S)cc1	DAX1 inh-1 5.8
Cc1c(C=NNc2ccccc2)[nH]c(=O)[nH]c1=O	none
CC1(C)SC(=S)N(/N=C/c2cccnc2)C1N(O)C(=O)Nc1ccccc1 (centres undefined)	DAX1 inh-1 6.2
COC(CNS(=O)(=O)c1ccc(Cl)cc1)c1ccccc1 (centres undefined)	none
O=C(O)c1ccc(/C=N/Nc2nnnn2-c2ccccc2)cc1	ssDAF12 agonist 1.6
O=C(NNc1nc2c(F)cc(F)cc2s1)C1=COCCO1	DAX1 inh-1 5.6
CN=c1scc(-c2ccc(F)cc2)n1/N=C/c1ccc(O)c(O)c1	hcDAF-12 act 6.3
Cn1c(Cl)c(C(=O)Nc2ccccc2)c2ccccc21	hcDAF-12 act 6.5
Cc1[nH]n(-c2ccccc2)c(=O)c1N=Nc1c(Cl)cccc1Cl	none (no result: hcDAF-12 act, SMARCA2 act, DAX1 inh-2, ssDAF12 agonist, hgDAF-12 ag)
COc1ccc(/C=C2\SC(=S)N(CCCC(=O)Nc3ccccc3C(=O)O)C2=O)cc1OC	hcDAF-12 act 6.3
CCNc1nc(NCC)n2c(SCC(=O)Nc3ccc(F)cc3[N+](=O)[O-])nnc2n1	none
COc1ccc(C(=O)/C(=C/N(C)C)S(=O)(=O)c2ccccc2)cc1	hgDAF-12 ag 12
Cc1cccc(C)c1-n1c(C)nn(-c2ncc(C(F)(F)F)cc2Cl)c1=O	none
COc1ccccc1Cc1c(-c2cccc(Cl)c2)nc2c3ccccc3ccn12	none (no result: DAX1 inh-1)
CCOc1ccc(-c2noc(COC)n2)cc1OC	ssDAF12 agonist 4.0
CCCn1c2c(c(O)c(C(=O)Nc3nc4ccccc4s3)c1=O)CCCC2	hcDAF-12 act 6.0
Cc1ccc(NC(=O)COCC(=O)Nc2ccc(C)cc2)cc1	none
Cc1ccc(C(=O)Nc2ccccc2N2CCCCC2)cc1[N+](=O)[O-]	none
O=C(Nc1ccccc1)N1CCCN(c2nccc(C(F)(F)F)n2)CC1	SMARCA2 act 7.8
CC(C)C(=O)Nc1ccc(O)c(-c2csc(N)n2)c1	none
O=C(O)c1ccc(/C=N/NC(=O)c2ccc3c(c2)OCCO3)cc1	none
Cc1cccc(-c2ccc3c(c2)[C@@H]2C[C@H]4[C@@H](CN2CC3)[C@H](C)ON4C)c1	none (no result: DAX1 inh-1)
COc1cccc(NC(=O)CN(C)C(=O)CNC(=O)c2ccc(Oc3ccccc3)cc2)c1	none
O=S(=O)([N-]c1nc2ccccc2nc1-[n+]1ccccc1)c1ccccc1	none
Oc1c(/C=N/Nc2cccc3cccnc23)ccc2ccccc12	none
CN1CCSc2ccc(C(=O)NCc3cccc(F)c3)cc21	none
Cc1ccc(CSc2nnc(SCC(=O)N/N=C/c3ccc(C(=O)O)cc3)s2)cc1	DAX1 inh-1 4.3
O=C(N=Nc1c(O)[nH]c2ccccc12)c1ccc2c(c1)OCO2	hgDAF-12 ag 13
COc1cccc(NC(=O)COC(=O)c2sccc2C)c1	DAX1 inh-1 6.2, hcDAF-12 act 6.4, DAX1 inh-2 3.7, hgDAF-12 ag 13
COc1ccc(/C=C/C(=O)Nc2cc(C)nn2-c2nc3ccccc3n2Cc2cccc([N+](=O)[O-])c2)cc1	ssDAF12 agonist 1.0
Cc1ccc(NC(=O)c2cc(Cl)nc3ccccc23)cc1	none
C/C(CC(=O)NCc1ccc(F)cc1)=N\NC(N)=S	DAX1 inh-1 4.8
COc1ccc(CNC(=O)COC(=O)c2cccnc2Nc2cccc(C(F)(F)F)c2)cc1	none
COc1ccc(-n2cc(C(=O)c3ccccc3O)cn2)cc1	hgDAF-12 ag 11.1
COc1ccc2nc(SCC(=O)Nc3ccc4[nH]c(=O)[nH]c4c3)[nH]c2c1	none
CCCCC(=O)NC(c1cccc([N+](=O)[O-])c1)c1ccc2cccnc2c1O (centres undefined)	none
Cc1ccnc(NC(=O)Nc2ccc3c(c2)N(C)C(=O)CS3)c1	hgDAF-12 ag 10
CC[C@]12c3[nH]c4ccc(OC)cc4c3CCN1C(=O)C(CC(=O)NCCC1=CCCCC1)C[C@@H]2C(=O)N1CCN(C(=O)C2CC2)CC1 (some centres undefined)	none
CCCN1C(=O)C(O)(C/C(C)=N/O)c2ccccc21 (centres undefined)	none
COCCNCC(=O)Nc1ccc(C)c(S(=O)(=O)N2CCCCC2)c1	DAX1 inh-1 4.3
O=C(Nc1ccc(Br)c(Cl)c1)c1ccco1	hgDAF-12 ag 11.0
Cc1ccc(C(=O)N2CCC(C(=O)NC3CCCC3)CC2)cc1	DAX1 inh-1 4.3
